Parameters in all cases: scale not given: direction of the effect not stated beside the values
The target in test [1] is Protein translocase subunit SecA (Escherichia coli (strain K12)) (UniProt P10408). Nature of the test: Assay to Identify E. coli SecA ATPase Inhibitors. The following applies: 30 µM. Type of test: functional.
Test [2] has as its target T1, Ubiquitin-activating enzyme e1, putative (Leishmania donovani (strain BPK282A1)) (UniProt E9BSI1).
T1 sequence (whole entry): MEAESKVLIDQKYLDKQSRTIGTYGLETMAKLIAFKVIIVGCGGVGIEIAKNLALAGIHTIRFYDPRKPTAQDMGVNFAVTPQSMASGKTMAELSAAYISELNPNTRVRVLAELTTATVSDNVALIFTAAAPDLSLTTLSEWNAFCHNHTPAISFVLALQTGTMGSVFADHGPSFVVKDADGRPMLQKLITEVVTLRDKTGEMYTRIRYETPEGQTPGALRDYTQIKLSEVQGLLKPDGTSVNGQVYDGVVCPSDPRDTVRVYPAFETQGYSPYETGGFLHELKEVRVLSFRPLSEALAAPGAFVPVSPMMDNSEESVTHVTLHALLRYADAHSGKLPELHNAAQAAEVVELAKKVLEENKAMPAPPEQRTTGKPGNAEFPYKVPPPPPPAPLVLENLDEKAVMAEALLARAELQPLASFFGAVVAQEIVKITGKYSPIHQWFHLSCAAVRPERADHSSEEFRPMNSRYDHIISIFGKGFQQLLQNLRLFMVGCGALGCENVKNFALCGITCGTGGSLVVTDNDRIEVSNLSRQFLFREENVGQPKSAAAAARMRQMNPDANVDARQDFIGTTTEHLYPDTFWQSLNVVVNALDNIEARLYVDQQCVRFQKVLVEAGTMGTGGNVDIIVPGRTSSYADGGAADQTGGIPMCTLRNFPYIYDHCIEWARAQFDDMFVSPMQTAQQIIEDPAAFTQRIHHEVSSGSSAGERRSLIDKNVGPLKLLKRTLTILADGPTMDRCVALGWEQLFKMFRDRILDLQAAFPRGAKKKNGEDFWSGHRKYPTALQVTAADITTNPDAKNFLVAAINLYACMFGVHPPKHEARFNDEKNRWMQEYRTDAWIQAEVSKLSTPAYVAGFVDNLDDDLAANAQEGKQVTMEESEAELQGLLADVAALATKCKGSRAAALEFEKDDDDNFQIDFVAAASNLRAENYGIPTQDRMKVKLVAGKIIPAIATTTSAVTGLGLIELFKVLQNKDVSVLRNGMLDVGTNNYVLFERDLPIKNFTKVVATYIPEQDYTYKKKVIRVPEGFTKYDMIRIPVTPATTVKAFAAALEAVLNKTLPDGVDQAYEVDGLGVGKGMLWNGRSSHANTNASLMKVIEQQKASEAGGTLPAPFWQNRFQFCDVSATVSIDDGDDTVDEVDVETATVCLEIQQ
Nature of the test: Leishmania donovani Ubiquitin Activating Enzyme (LdE1). The conditions noted are these: 30 µM. Type of test: functional.

Test [3] has as its target AMP-activated protein kinase, AMPK (Homo sapiens) (UniProt P54646+O43741+P54619+Q9UGJ0+Q9Y478+Q13131+Q9UGI9). Nature of the test: AMP-dependent Kinase enzyme assay. An in vitro enzyme assay that detects ADP turnover that is directly proportional to AMPK activity. This uses naive AMPK that is activated during the assay with MK-8722. The following applies: 30 µM. Type of test: functional.

Test [4] deals with Sialic acid-binding Ig-like lectin 9 (Homo sapiens) (UniProt Q9Y336). Nature of the test: Hs-Siglec9 ALPHAscreen SOP 20170721. The following applies: 10 µM. Background: In Alpha technology, singlet oxygen from a donor bead excites a nearby acceptor bead.
In test [5] the test system is Trypanosoma cruzi. Nature of the test: Trypanosoma cruzi phosphomannomutase and mannose-1-phosphate guanylyltransferase assay. Type of test: functional. The conditions noted are these: 10 µM.
The target in test [6] is T2, Arginase-2, mitochondrial (Homo sapiens) (UniProt P78540).
T2 sequence (whole entry): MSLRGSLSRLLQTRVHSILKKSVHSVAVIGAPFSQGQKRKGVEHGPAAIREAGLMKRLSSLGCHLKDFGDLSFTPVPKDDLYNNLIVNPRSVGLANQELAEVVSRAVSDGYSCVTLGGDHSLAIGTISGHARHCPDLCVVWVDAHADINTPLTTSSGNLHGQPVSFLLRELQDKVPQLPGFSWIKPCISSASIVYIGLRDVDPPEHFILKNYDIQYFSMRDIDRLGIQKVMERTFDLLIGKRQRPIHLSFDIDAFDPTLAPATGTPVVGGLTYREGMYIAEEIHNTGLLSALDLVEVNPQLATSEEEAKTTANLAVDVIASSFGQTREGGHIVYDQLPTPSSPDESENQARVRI
Nature of the test: in vitro enzyme assay to detect the production of urea directly proportional to the activity of Arginase II. Note: in the data most compounds retested in dose-response had high values. Type of test: functional. The following applies: 33.3 µM.

The target in test [7] is T3, Proteasome subunit beta (Trypanosoma cruzi) (UniProt O96673).
T3 sequence (whole entry): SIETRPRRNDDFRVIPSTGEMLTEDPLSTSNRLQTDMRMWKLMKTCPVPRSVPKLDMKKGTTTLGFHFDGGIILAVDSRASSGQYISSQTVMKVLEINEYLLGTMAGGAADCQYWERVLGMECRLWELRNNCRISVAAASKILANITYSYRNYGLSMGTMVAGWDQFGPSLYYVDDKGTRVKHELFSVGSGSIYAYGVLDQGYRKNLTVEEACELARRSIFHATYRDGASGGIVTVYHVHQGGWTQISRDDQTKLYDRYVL
In words: Trypanosoma cruzi proteasome chymotrypsin-like activity (TcProtChymo) assay. Note: in the data most compounds retested in dose-response had high values. Type of test: functional. The conditions noted are these: 9.37 µM.

The species named for test [8] is Homo sapiens. Nature of the test: To identify inhibition of the IFN signalling (Jak-Stat) pathway via expression of an eGFP reporter gene under the control of an IFN-stimulated response element (ISRE) containing MxA promoter. The following applies: 30 µM. Type of test: functional. Background: In a reporter assay the amount or activity of a reporter protein is the signal.

Test [9] addresses T4, Tyrosyl-tRNA synthetase, putative (Trypanosoma cruzi (strain CL Brener)) (UniProt Q4DSP6).
T4 sequence (whole entry): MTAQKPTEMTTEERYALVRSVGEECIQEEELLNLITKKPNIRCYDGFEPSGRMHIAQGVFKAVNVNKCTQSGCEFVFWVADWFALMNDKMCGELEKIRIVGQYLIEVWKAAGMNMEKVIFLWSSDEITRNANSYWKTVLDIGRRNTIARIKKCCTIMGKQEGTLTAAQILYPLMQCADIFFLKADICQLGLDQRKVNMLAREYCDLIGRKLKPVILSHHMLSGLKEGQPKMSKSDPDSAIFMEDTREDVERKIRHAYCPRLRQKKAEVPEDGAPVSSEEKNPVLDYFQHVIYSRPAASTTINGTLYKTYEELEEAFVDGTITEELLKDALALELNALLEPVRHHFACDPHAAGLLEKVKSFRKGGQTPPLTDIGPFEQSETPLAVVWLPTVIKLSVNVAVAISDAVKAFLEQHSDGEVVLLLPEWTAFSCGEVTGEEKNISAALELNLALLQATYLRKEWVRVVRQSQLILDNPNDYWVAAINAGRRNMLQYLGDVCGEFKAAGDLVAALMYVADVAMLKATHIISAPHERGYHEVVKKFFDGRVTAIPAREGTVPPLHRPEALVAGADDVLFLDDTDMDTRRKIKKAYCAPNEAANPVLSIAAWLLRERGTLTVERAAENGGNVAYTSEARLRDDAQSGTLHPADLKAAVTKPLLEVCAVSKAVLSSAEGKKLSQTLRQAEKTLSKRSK
Nature of the test: Trypanosoma cruzi tyrosyl tRNA synthetase (TcYRS) _High Tyrosine SOP. Note: in the data most compounds retested in dose-response had high values. Type of test: functional. The conditions noted are these: 30 µM.

For test [10], the target named is T4, Tyrosyl-tRNA synthetase, putative (Trypanosoma cruzi (strain CL Brener)). In words: Trypanosoma cruzi tyrosyl tRNA synthetase (TcYRS) SOP. Type of test: functional. The conditions noted are these: 30 µM.
Test [11] concerns the target Chromo domain-containing protein 1 (Saccharomyces cerevisiae (strain ATCC 204508 / S288c) (Baker's yeast)) (UniProt P32657). In words: ScCHD-1 Enzyme Inhibition Assay. Note: in the data most compounds retested in dose-response had high values. Type of test: functional. The following applies: 30 µM.

For some of these results: Measured potencies and affinities stand elsewhere.

Sequence of Chromo domain-containing protein 1 (Saccharomyces cerevisiae (strain ATCC 204508 / S288c) (Baker's yeast)) (P32657 whole entry, the tested form may be a part): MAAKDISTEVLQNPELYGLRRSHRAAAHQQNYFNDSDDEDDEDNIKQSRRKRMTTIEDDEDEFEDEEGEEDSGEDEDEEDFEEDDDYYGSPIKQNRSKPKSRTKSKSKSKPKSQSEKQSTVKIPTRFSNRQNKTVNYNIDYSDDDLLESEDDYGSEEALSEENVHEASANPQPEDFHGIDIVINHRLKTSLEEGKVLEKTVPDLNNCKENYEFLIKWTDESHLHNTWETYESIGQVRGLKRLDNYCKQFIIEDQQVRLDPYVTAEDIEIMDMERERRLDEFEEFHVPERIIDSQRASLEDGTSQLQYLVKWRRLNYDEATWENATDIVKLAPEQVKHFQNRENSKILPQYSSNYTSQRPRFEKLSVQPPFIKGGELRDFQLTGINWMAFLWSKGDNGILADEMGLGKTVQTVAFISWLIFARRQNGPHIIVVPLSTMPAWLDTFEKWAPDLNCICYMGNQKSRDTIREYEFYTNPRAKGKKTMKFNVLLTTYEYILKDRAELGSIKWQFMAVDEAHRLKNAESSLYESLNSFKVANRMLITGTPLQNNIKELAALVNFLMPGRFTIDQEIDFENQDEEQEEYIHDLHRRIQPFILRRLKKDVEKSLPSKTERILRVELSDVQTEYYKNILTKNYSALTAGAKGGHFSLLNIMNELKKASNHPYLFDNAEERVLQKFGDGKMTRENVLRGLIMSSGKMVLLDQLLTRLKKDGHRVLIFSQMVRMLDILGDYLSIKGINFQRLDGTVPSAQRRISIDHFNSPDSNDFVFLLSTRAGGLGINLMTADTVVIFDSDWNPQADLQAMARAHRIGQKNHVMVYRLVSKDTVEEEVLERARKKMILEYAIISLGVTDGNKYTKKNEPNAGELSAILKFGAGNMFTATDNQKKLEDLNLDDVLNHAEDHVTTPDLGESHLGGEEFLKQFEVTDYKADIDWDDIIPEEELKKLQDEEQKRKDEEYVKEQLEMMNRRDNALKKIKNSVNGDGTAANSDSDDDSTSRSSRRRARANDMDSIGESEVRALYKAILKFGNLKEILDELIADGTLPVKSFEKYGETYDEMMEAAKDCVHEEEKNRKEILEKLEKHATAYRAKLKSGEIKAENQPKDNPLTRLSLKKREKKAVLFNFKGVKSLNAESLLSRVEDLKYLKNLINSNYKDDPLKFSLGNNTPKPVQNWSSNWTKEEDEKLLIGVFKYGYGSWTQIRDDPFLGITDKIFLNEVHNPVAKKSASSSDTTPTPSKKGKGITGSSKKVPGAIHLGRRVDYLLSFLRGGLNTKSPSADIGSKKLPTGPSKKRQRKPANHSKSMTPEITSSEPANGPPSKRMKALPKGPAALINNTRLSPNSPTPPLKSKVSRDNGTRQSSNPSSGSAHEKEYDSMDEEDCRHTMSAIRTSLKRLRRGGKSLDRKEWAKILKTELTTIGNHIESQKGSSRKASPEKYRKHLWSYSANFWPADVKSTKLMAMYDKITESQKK
Sequence of Sialic acid-binding Ig-like lectin 9 (Homo sapiens) (Q9Y336 whole entry): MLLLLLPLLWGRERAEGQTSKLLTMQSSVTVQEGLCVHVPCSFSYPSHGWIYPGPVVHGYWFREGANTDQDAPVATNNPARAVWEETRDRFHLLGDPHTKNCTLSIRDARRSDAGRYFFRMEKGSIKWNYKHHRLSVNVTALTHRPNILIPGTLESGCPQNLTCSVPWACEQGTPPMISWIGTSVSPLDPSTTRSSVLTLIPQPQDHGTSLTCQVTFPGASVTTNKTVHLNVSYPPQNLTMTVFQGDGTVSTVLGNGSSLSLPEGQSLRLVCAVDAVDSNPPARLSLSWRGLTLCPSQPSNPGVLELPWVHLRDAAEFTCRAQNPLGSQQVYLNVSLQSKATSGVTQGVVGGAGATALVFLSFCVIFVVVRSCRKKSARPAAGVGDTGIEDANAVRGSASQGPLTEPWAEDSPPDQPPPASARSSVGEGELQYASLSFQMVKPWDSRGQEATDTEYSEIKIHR
Sequence of Protein translocase subunit SecA (Escherichia coli (strain K12)) (P10408 whole entry): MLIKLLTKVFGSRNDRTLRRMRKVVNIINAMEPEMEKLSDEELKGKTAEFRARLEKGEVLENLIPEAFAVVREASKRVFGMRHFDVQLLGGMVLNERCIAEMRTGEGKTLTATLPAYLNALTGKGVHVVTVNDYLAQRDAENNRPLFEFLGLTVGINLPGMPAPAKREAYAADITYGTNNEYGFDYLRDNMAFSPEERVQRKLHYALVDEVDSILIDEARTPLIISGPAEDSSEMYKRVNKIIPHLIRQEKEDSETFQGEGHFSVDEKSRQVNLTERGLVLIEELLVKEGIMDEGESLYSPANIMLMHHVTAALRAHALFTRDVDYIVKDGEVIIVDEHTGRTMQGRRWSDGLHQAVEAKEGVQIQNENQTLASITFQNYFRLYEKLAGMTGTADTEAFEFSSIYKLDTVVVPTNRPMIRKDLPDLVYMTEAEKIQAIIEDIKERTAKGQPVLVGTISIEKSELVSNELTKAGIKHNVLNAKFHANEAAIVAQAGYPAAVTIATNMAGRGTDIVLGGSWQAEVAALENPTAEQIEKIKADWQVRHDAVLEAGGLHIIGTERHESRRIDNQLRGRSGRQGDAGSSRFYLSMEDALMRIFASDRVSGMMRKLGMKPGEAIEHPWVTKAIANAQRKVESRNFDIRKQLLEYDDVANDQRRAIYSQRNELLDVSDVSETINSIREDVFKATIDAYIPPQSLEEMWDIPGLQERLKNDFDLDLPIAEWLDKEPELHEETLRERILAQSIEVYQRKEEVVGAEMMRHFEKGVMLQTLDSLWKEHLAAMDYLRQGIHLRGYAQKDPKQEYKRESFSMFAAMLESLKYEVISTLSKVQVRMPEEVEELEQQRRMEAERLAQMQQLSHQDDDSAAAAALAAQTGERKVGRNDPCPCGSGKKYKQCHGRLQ

On to `CC(=O)N1CCCN(C(=O)c2oc(Br)cc2C)CC1`, for which the Percent Effect in test [1] is -0.989%; in test [2] it was 10.8%; in [3], -1.11%; in test [4], 15.2%; in test [5], 2.12%; in test [6] it was 6.19%. Also, the Percent Effect was 21.4% in test [7]; 4.33% in test [8]; 2.65% in [9]; 17.1% in test [10]; -7.7% in test [11].
In the case of `COC[C@H]1CCC[C@]12CN(CCc1ccccc1)CCO2`, the Percent Effect in test [1] was 0.0327%; in [2] it was 12%; in [3], 1.6%; in [4], 2.89%; in [5], -5.5%; in test [6], -8.28%. In addition, the Percent Effect in test [7] was 19.8%; in [8] it was 4.65%; in [9], 1.06%; in test [10], 2.56%; in test [11] it was -6.74%.
On to `Cn1cccc1C(=O)N1CCCN(CCCc2ccccc2)CC1`, for which the Percent Effect in test [1] was 4.69%; in [2] it was -11%; in test [3], -4.66%; in test [4] it was 8.38%; in [5], -2.38%; in test [6], -14.8%. The Percent Effect is 14.3% in test [7]; 18.6% in test [8]; 9.38% in [9]; 16.1% in [10]; -3.52% in [11].
Turning to `COc1ccccc1OCc1cc(C(=O)N2C[C@H](O)[C@@H](N(C)C)C2)n[nH]1`, the Percent Effect in test [1] is -3.86%; in test [2], 6.94%; in test [3], 0.606%; in test [4] it was -3.31%; in test [5] it was -1.46%; in test [6], 0.442%. Further, the Percent Effect in [7] was 11.9%; in [8], 9.72%; in test [9] it was 2.1%; in test [10], 2.56%; in [11], -2.07%.
With `O=C(NCCNS(=O)(=O)c1ccc2c(c1)CCCC2)c1ccoc1`, the Percent Effect was -4.38% in [1]; 13.3% in test [2]; -3.34% in test [3]; 15.1% in [4]; 3.41% in [5]; 10.9% in test [6]. Besides, the Percent Effect in test [7] was 5.41%; in [8], 29.3%; in [9], 6.01%; in test [10], 13.6%; in test [11] it was 0.0598%.
`CCCNC(=O)c1ccc2c(c1)C(=O)N(CC(C)C)C2=O`: the Percent Effect in [1] is -2.78%; in [2], -8.11%; in [3], 0.767%; in test [4] it was 5.78%; in test [5], -2.32%; in test [6], -10%. The Percent Effect in [7] was 3.45%; in test [8], 0.98%; in test [9], 0.529%; in [10], 2.44%; in test [11] it was -2.46%.
For the compound `OC(CN1CCN(Cc2ccc(F)cc2)CC1)C1CC1` (stereo unspecified), the Percent Effect is -4.82% in test [1]; 8.22% in [2]; -8.34% in test [3]; -6.79% in test [4]; 0.392% in test [5]; 1.82% in [6]. Also, the Percent Effect was 4.61% in test [7]; 2.15% in [8]; 6.45% in test [9]; 20% in [10]; -4.22% in [11].
`CC(C(=O)NCCCn1ccnc1)n1cc(Br)cn1` (stereo unspecified): the Percent Effect in test [1] is -3.65%; in test [2], 2.6%; in test [3], -2.79%; in [4], 7.47%; in [5] it was 3.83%; in test [6], -33.1%. The Percent Effect in [7] is 10.7%; in [8] it was -6.92%; in test [9] it was 7.53%; in test [10], 18.5%; in [11], -2%.
Consider `CCc1ncnc2c1CCN(Cc1ccccn1)CC2`, for which the Percent Effect is -1.83% in test [1]; -1.33% in [2]; -3.43% in test [3]; -1.27% in test [4]; -5.11% in test [5]; -11.4% in [6]. The Percent Effect in test [7] is 0%; in test [8] it was -11.7%; in test [9], -3.17%; in [10], -5.13%; in test [11], -3.62%.
Consider `COCCN1CCc2cc(C(=O)NCC3CC3)c(NC(C)C)nc2CC1`, for which the Percent Effect in test [1] is -2.06%; in test [2] it was 8%; in test [3], 4.16%; in test [4], 9.64%; in test [5], -1.74%; in test [6], -27.8%. Besides, the Percent Effect in test [7] was 13.2%; in test [8], 55.7%; in test [9], 1.04%; in [10], 12.5%; in [11] it was -10.2%.
Consider `CC(C(=O)NCCOc1cccc(Cl)c1)n1cncn1` (stereo unspecified), for which the Percent Effect is -1.19% in test [1]; 17.7% in test [2]; -0.802% in [3]; -7.8% in test [4]; 2.55% in [5]; 3.42% in test [6]. For the same compound, the Percent Effect in [7] was 7.94%; in test [8] it was -10.4%; in [9] it was -2.46%; in test [10], 13.9%; in [11] it was -5.29%.

(Values after ChEMBL document CHEMBL3988442, “University of Dundee, Small-Polar-MMV Screening Library” (2021).)
